Reference: PubChem BioAssay

target: Neurogenic locus notch homolog protein 3 (Homo sapiens) (UniProt Q9UM47); assay: small molecules binding NOTCH3 protein – biochemical, 635/667 nm fluorescence, primary screen (AID 1096); details: small-molecule microarray, 635 nm fluorescence, higher = more signal
Sequence (Q9UM47 whole entry, looked up): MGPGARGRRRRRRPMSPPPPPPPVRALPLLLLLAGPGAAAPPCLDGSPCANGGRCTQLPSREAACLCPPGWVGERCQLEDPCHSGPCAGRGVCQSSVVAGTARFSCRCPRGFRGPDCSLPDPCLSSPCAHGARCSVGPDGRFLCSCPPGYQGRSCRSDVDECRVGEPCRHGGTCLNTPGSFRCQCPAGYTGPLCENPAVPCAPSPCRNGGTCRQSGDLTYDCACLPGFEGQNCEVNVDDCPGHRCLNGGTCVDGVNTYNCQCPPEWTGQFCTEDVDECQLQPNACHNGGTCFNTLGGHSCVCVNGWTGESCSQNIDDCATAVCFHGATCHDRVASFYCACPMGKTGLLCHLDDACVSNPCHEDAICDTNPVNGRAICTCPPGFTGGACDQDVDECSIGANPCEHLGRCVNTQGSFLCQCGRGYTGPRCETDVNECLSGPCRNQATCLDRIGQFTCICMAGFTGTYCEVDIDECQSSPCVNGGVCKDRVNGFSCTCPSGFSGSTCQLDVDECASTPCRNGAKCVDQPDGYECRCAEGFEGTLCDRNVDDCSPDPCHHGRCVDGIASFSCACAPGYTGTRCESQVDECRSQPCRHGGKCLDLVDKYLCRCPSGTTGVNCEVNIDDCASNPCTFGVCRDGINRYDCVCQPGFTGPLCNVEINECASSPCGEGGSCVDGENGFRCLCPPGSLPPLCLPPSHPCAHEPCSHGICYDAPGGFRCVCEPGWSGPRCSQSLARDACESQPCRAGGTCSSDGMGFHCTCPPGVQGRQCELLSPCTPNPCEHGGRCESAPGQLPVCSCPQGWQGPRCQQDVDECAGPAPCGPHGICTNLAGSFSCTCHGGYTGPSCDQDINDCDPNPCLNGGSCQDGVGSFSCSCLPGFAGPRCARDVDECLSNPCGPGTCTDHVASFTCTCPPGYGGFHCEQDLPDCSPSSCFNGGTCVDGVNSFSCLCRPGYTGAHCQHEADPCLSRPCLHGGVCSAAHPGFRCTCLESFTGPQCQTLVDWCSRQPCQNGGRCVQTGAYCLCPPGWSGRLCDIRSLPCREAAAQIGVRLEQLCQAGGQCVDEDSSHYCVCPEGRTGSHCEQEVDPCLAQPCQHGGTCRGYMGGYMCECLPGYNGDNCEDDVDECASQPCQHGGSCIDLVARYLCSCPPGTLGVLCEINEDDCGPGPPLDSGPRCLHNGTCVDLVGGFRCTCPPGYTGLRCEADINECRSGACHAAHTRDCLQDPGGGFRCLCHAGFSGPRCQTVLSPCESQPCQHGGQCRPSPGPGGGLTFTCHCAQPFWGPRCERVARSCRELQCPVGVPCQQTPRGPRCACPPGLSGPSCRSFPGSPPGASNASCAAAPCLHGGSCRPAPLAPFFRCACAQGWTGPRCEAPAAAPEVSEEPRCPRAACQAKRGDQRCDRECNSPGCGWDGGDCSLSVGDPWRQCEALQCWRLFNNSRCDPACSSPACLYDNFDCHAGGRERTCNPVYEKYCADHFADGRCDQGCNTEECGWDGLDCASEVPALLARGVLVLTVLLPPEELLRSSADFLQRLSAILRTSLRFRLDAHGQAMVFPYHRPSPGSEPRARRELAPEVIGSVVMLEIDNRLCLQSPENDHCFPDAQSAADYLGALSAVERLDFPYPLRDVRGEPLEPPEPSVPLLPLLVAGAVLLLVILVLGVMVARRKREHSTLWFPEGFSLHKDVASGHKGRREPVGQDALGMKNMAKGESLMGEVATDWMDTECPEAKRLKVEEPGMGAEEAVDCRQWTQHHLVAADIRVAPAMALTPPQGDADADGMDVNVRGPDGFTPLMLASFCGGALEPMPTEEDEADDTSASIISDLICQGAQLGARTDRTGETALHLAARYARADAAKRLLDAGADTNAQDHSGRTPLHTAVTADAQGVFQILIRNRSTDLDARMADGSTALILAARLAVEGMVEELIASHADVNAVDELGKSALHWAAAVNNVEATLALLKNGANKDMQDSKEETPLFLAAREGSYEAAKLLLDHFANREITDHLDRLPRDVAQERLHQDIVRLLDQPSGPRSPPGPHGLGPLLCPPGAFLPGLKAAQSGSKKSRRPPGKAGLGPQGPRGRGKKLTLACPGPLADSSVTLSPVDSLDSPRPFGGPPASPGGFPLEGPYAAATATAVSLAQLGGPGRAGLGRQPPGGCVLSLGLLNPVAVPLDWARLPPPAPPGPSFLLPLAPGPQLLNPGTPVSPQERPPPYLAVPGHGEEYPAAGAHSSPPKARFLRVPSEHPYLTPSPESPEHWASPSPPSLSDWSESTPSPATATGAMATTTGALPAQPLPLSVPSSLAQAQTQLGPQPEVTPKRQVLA

Row | SMILES | composite z-score
1 | C=CCOC(=O)[C@H]1[C@@H]2C(=O)O[C@@H](c3ccccc3)[C@@H](c3ccccc3)N2[C@@H](c2ccc(OCCOC(=O)[C@@H]3C[C@@H]4C(=O)N5CCC[C@H]5C(=O)N4[C@@H]3c3ccc(O)cc3)cc2)[C@]12C(=O)Nc1ccccc12 | 0.799
2 | CC(C)OC(=O)CC(=O)CC(O)c1ccc(C#N)cc1 (stereo not given) | 0.14
3 | O=C(OCCF)C1=CCC(c2cccc(Cl)c2)O1 (stereo not given) | 0.1
4 | [N-]=[N+]=NCc1ccccc1[C@@H]1OC(c2ccc(OCCCO)cc2)=N[C@]1(Cc1ccccc1N=[N+]=[N-])C(=O)NCc1ccccc1 | 1.13
5 | COc1ccc(C(O)C2C=CC3C(=O)N(c4ccccc4)C(=O)C3N2Nc2ccc([N+](=O)[O-])cc2)cc1OCc1ccccc1 (stereo not given) | 1.11
6 | Cc1ccccc1C(O)C1C=CC2C(=O)N(C)C(=O)C2N1N1CCCCC1 (stereo not given) | 1.13
7 | COCCOC(=O)N1C(=O)[C@@]2(c3cc(C#CCNC(N)=O)ccc31)[C@H](c1ccccc1OCCO)N1[C@H](c3ccccc3)[C@H](c3ccccc3)OC(=O)[C@H]1[C@@H]2C(N)=O | 1.09
8 | O=C1C2C=CC(C(O)c3cccs3)N(Nc3ccccc3F)C2C(=O)N1c1ccccc1 (stereo not given) | 0.476
9 | COC(=O)C1=CC(CCCO)=CC(C2CC2)N(Cc2sc3ccccc3c2Cl)C=C1C(=O)OC (stereo not given) | 1.16
10 | COCCOC(=O)N1C(=O)[C@@]2(c3cc(C#Cc4ccc(OC)cc4)ccc31)[C@H](C(=O)N1CCN(c3ncccn3)CC1)[C@H]1C(=O)O[C@H](c3ccccc3)[C@H](c3ccccc3)N1[C@@H]2c1ccc(O)cc1 | 0.213
